Changes are numbered by the printed parent chain.
Tests used:
Assay in all cases: PBM; 200 nM protein, PBS
Settings in all cases: dsDNA, one strand shown
SIX6 [1] = target: T1, SIX6 (Homo sapiens, UniProt O95475 114-200, L167I)
T1 sequence: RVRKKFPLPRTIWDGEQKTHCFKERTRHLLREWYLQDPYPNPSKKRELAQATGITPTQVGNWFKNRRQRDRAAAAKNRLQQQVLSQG

SIX6 [2] = target: T2, SIX6 (Homo sapiens, UniProt O95475 114-200, L143V)
T2 sequence: T1 sequence with L30V, I54L

SIX6 [3] = target: T3, SIX6 (Homo sapiens, UniProt O95475 114-200, H141N)
T3 sequence: T1 sequence with H28N, I54L

SIX6 [4] = target: T4, SIX6 (Homo sapiens, UniProt O95475 114-200, T165P)
T4 sequence: T1 sequence with T52P, I54L

SIX6 [5] = target: T5, SIX6 (Homo sapiens, UniProt O95475 114-200, L167M)
T5 sequence: T1 sequence with I54M

SIX6 [6] = target: T6, SIX6 (Homo sapiens, UniProt O95475 114-200, L143M)
T6 sequence: T1 sequence with L30M, I54L

SIX6 [7] = target: T7, SIX6 (Homo sapiens, UniProt O95475 114-200, L143I)
T7 sequence: T1 sequence with L30I, I54L

SIX6 [8] = target: T8, SIX6 (Homo sapiens, UniProt O95475 114-200, T165G)
T8 sequence: T1 sequence with T52G, I54L

SIX6 [9] = target: T9, SIX6 (Homo sapiens, UniProt O95475 114-200, T139Q)
T9 sequence: T1 sequence with T26Q, I54L

SIX6 [10] = target: T10, SIX6 (Homo sapiens, UniProt O95475 114-200, T165A)
T10 sequence: T1 sequence with T52A, I54L

SIX6 [11] = target: T11, SIX6 (Homo sapiens, UniProt O95475 114-200, L167V)
T11 sequence: T1 sequence with I54V

SIX6 [12] = target: T12, SIX6 (Homo sapiens, UniProt O95475 114-200)
T12 sequence: T1 sequence with I54L

SIX6 [13] = target: T13, SIX6 (Homo sapiens, UniProt O95475 114-200, T165I)
T13 sequence: T1 sequence with T52I, I54L

ALX3 [14] = target: ALX3 (Homo sapiens, UniProt O95076 139-225, N203Q)
ALX3 [15] = target: ALX3 (Homo sapiens, UniProt O95076 139-225, N203S)
ALX3 (Homo sapiens, UniProt O95076 139-225, N203S), sequence (O95076 139-225 N203S): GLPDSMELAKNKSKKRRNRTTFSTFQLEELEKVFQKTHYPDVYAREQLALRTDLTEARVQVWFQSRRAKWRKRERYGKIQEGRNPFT

ALX3 (Homo sapiens, UniProt O95076 139-225, N203Q), sequence (O95076 139-225 N203Q): as the sequence (O95076 139-225 N203S) above, with S65Q counted along it

| Sequence | binding signal (SIX6 [1]) | binding signal (SIX6 [2]) | binding signal (SIX6 [3]) | binding signal (SIX6 [4]) | binding signal (SIX6 [5]) | binding signal (SIX6 [6]) | binding signal (SIX6 [7]) | binding signal (SIX6 [8]) | binding signal (SIX6 [9]) | binding signal (SIX6 [10]) | binding signal (SIX6 [11]) | binding signal (SIX6 [12]) | binding signal (SIX6 [13]) | binding signal (ALX3 [14]) | binding signal (ALX3 [15]) |
| --- | --- | --- | --- | --- | --- | --- | --- | --- | --- | --- | --- | --- | --- | --- | --- |
| ATGGCCGC | 8.86 upbm affinity estimate (log intensity, higher = more binding, comparable within an allelic series) | 8.81 upbm affinity estimate (log intensity, higher = more binding, comparable within an allelic series) | 8.75 upbm affinity estimate (log intensity, higher = more binding, comparable within an allelic series) | 8.94 upbm affinity estimate (log intensity, higher = more binding, comparable within an allelic series) | 8.89 upbm affinity estimate (log intensity, higher = more binding, comparable within an allelic series) | 8.74 upbm affinity estimate (log intensity, higher = more binding, comparable within an allelic series) | 8.82 upbm affinity estimate (log intensity, higher = more binding, comparable within an allelic series) | 8.77 upbm affinity estimate (log intensity, higher = more binding, comparable within an allelic series) | 8.7 upbm affinity estimate (log intensity, higher = more binding, comparable within an allelic series) | 8.69 upbm affinity estimate (log intensity, higher = more binding, comparable within an allelic series) | 8.93 upbm affinity estimate (log intensity, higher = more binding, comparable within an allelic series) | 8.75 upbm affinity estimate (log intensity, higher = more binding, comparable within an allelic series) | 8.83 upbm affinity estimate (log intensity, higher = more binding, comparable within an allelic series) | – | – |
| AGGGCCCG | 8.98 upbm affinity estimate (log intensity, higher = more binding, comparable within an allelic series) | 8.79 upbm affinity estimate (log intensity, higher = more binding, comparable within an allelic series) | 8.98 upbm affinity estimate (log intensity, higher = more binding, comparable within an allelic series) | 8.84 upbm affinity estimate (log intensity, higher = more binding, comparable within an allelic series) | 8.98 upbm affinity estimate (log intensity, higher = more binding, comparable within an allelic series) | 8.93 upbm affinity estimate (log intensity, higher = more binding, comparable within an allelic series) | 8.9 upbm affinity estimate (log intensity, higher = more binding, comparable within an allelic series) | 8.99 upbm affinity estimate (log intensity, higher = more binding, comparable within an allelic series) | 9.07 upbm affinity estimate (log intensity, higher = more binding, comparable within an allelic series) | 8.92 upbm affinity estimate (log intensity, higher = more binding, comparable within an allelic series) | 8.93 upbm affinity estimate (log intensity, higher = more binding, comparable within an allelic series) | 8.95 upbm affinity estimate (log intensity, higher = more binding, comparable within an allelic series) | 8.9 upbm affinity estimate (log intensity, higher = more binding, comparable within an allelic series) | – | – |
| ATGATACC | 11.6 upbm affinity estimate (log intensity, higher = more binding, comparable within an allelic series) | 10.5 upbm affinity estimate (log intensity, higher = more binding, comparable within an allelic series) | 11.6 upbm affinity estimate (log intensity, higher = more binding, comparable within an allelic series) | 9.82 upbm affinity estimate (log intensity, higher = more binding, comparable within an allelic series) | 11 upbm affinity estimate (log intensity, higher = more binding, comparable within an allelic series) | 11.3 upbm affinity estimate (log intensity, higher = more binding, comparable within an allelic series) | 10.6 upbm affinity estimate (log intensity, higher = more binding, comparable within an allelic series) | 11.7 upbm affinity estimate (log intensity, higher = more binding, comparable within an allelic series) | 11.5 upbm affinity estimate (log intensity, higher = more binding, comparable within an allelic series) | 11.6 upbm affinity estimate (log intensity, higher = more binding, comparable within an allelic series) | 11.4 upbm affinity estimate (log intensity, higher = more binding, comparable within an allelic series) | 11.4 upbm affinity estimate (log intensity, higher = more binding, comparable within an allelic series) | 11.3 upbm affinity estimate (log intensity, higher = more binding, comparable within an allelic series) | – | – |
| CGCAACCG | 9.24 upbm affinity estimate (log intensity, higher = more binding, comparable within an allelic series) | 9.05 upbm affinity estimate (log intensity, higher = more binding, comparable within an allelic series) | 9.23 upbm affinity estimate (log intensity, higher = more binding, comparable within an allelic series) | 9.03 upbm affinity estimate (log intensity, higher = more binding, comparable within an allelic series) | 9.16 upbm affinity estimate (log intensity, higher = more binding, comparable within an allelic series) | 9.07 upbm affinity estimate (log intensity, higher = more binding, comparable within an allelic series) | 9.2 upbm affinity estimate (log intensity, higher = more binding, comparable within an allelic series) | 9.18 upbm affinity estimate (log intensity, higher = more binding, comparable within an allelic series) | 9.31 upbm affinity estimate (log intensity, higher = more binding, comparable within an allelic series) | 9.14 upbm affinity estimate (log intensity, higher = more binding, comparable within an allelic series) | 9.12 upbm affinity estimate (log intensity, higher = more binding, comparable within an allelic series) | 9.2 upbm affinity estimate (log intensity, higher = more binding, comparable within an allelic series) | 9.15 upbm affinity estimate (log intensity, higher = more binding, comparable within an allelic series) | – | – |
| ATGTATCA | 11.4 upbm affinity estimate (log intensity, higher = more binding, comparable within an allelic series) | 10.6 upbm affinity estimate (log intensity, higher = more binding, comparable within an allelic series) | 11.5 upbm affinity estimate (log intensity, higher = more binding, comparable within an allelic series) | 10.1 upbm affinity estimate (log intensity, higher = more binding, comparable within an allelic series) | 11 upbm affinity estimate (log intensity, higher = more binding, comparable within an allelic series) | 11.2 upbm affinity estimate (log intensity, higher = more binding, comparable within an allelic series) | 10.6 upbm affinity estimate (log intensity, higher = more binding, comparable within an allelic series) | 11.5 upbm affinity estimate (log intensity, higher = more binding, comparable within an allelic series) | 11.3 upbm affinity estimate (log intensity, higher = more binding, comparable within an allelic series) | 11.4 upbm affinity estimate (log intensity, higher = more binding, comparable within an allelic series) | 11.2 upbm affinity estimate (log intensity, higher = more binding, comparable within an allelic series) | 11.2 upbm affinity estimate (log intensity, higher = more binding, comparable within an allelic series) | 11.3 upbm affinity estimate (log intensity, higher = more binding, comparable within an allelic series) | – | – |
| GTATGATA | 11 upbm affinity estimate (log intensity, higher = more binding, comparable within an allelic series) | 10.5 upbm affinity estimate (log intensity, higher = more binding, comparable within an allelic series) | 11.1 upbm affinity estimate (log intensity, higher = more binding, comparable within an allelic series) | 10.1 upbm affinity estimate (log intensity, higher = more binding, comparable within an allelic series) | 10.6 upbm affinity estimate (log intensity, higher = more binding, comparable within an allelic series) | 11 upbm affinity estimate (log intensity, higher = more binding, comparable within an allelic series) | 10.5 upbm affinity estimate (log intensity, higher = more binding, comparable within an allelic series) | 11.2 upbm affinity estimate (log intensity, higher = more binding, comparable within an allelic series) | 11.2 upbm affinity estimate (log intensity, higher = more binding, comparable within an allelic series) | 11 upbm affinity estimate (log intensity, higher = more binding, comparable within an allelic series) | 10.9 upbm affinity estimate (log intensity, higher = more binding, comparable within an allelic series) | 11 upbm affinity estimate (log intensity, higher = more binding, comparable within an allelic series) | 10.9 upbm affinity estimate (log intensity, higher = more binding, comparable within an allelic series) | – | – |
| GTATCAAC | 11.2 upbm affinity estimate (log intensity, higher = more binding, comparable within an allelic series) | 10.3 upbm affinity estimate (log intensity, higher = more binding, comparable within an allelic series) | 11.3 upbm affinity estimate (log intensity, higher = more binding, comparable within an allelic series) | 9.76 upbm affinity estimate (log intensity, higher = more binding, comparable within an allelic series) | 10.6 upbm affinity estimate (log intensity, higher = more binding, comparable within an allelic series) | 11 upbm affinity estimate (log intensity, higher = more binding, comparable within an allelic series) | 10.4 upbm affinity estimate (log intensity, higher = more binding, comparable within an allelic series) | 11.4 upbm affinity estimate (log intensity, higher = more binding, comparable within an allelic series) | 11.3 upbm affinity estimate (log intensity, higher = more binding, comparable within an allelic series) | 11.3 upbm affinity estimate (log intensity, higher = more binding, comparable within an allelic series) | 11 upbm affinity estimate (log intensity, higher = more binding, comparable within an allelic series) | 11.1 upbm affinity estimate (log intensity, higher = more binding, comparable within an allelic series) | 11.1 upbm affinity estimate (log intensity, higher = more binding, comparable within an allelic series) | – | – |
| AGGCGCCC | 8.71 upbm affinity estimate (log intensity, higher = more binding, comparable within an allelic series) | 8.6 upbm affinity estimate (log intensity, higher = more binding, comparable within an allelic series) | 8.7 upbm affinity estimate (log intensity, higher = more binding, comparable within an allelic series) | 8.77 upbm affinity estimate (log intensity, higher = more binding, comparable within an allelic series) | 8.76 upbm affinity estimate (log intensity, higher = more binding, comparable within an allelic series) | 8.63 upbm affinity estimate (log intensity, higher = more binding, comparable within an allelic series) | 8.66 upbm affinity estimate (log intensity, higher = more binding, comparable within an allelic series) | 8.66 upbm affinity estimate (log intensity, higher = more binding, comparable within an allelic series) | 8.66 upbm affinity estimate (log intensity, higher = more binding, comparable within an allelic series) | 8.69 upbm affinity estimate (log intensity, higher = more binding, comparable within an allelic series) | 8.65 upbm affinity estimate (log intensity, higher = more binding, comparable within an allelic series) | 8.6 upbm affinity estimate (log intensity, higher = more binding, comparable within an allelic series) | 8.7 upbm affinity estimate (log intensity, higher = more binding, comparable within an allelic series) | 7.72 upbm affinity estimate (log intensity, higher = more binding, comparable within an allelic series) | 7.72 upbm affinity estimate (log intensity, higher = more binding, comparable within an allelic series) |
